# Several values for one entry are separate records, joined by “and”; a condition that tells them apart may be missing. Equal entries are not always repeated. Results filed as inconclusive are left out. Entries that show only a call come without a potency. Where a structure was tested more than once in an assay, its records may differ in their call. Activity calls are given as the source filed them. Calls come from the whole dose curve; as a rule, active = well fitted curve in the direction sought with a large enough effect; inconclusive = small, poorly fitted or top-dose-only effect, or another doubt; inactive = no such curve, though single readings can be large; an effect the other way counts as inactive or inconclusive.
# Legend:
# [1] = target: Cytochrome P450 3A7 (Homo sapiens) (UniProt P24462); experiment: Cytochrome P450 family 3 subfamily A member 7 (CYP3A7) small molecule antagonists: luciferase biochemical qHTS assay (AID 1963596); note: nearly all actives have a fitted effect of over 40% in size
# In short: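 Enzyme-substrate mix + cpd (DMSO), 10 min RT; + NADPH regen system, 1 h RT; + luciferin detection reagent, 20 min RT; luminescence read. Proluciferin substrate, P450-Glo format, 1536-well qHTS.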
# [2] = Viability qHTS for spleen associated tyrosine kinase inhibitor (SYKi) naive MV4-11 cells (AID 1963823); note: nearly all actives have a fitted effect of over 40% in size; note: potency is the fitted concentration of half-maximal effect
# In short: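 SYKi-naive MV4-11 AML cells, 500 per well, were exposed to library compounds for 72 hr at 37 C, 5% CO2. Viability was then read by CellTiter-Glo luminescence after 10 min at room temperature.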
# [3] = Viability qHTS for spleen associated tyrosine kinase inhibitor (SYKi) drug resistant MV4-11 cells (AID 1963824); note: nearly all actives have a fitted effect of over 35% in size; note: potency is the fitted concentration of half-maximal effect
# In short: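 CellTiter-Glo luminescence, read 10 min after reagent addition, reports viability after a 72 hr compound exposure. Cells are an MV4-11 line made resistant to SYK inhibition, seeded at 500 per well onto compound-containing plates.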
# [4] = Cellular viability qHTS for adrenocortical cancer (ACC) cell line SW-13 (AID 1963989); details: SW-13 ACC cells viability, CellTiter-Glo, 48 h; activity (max response): stronger effect = lower value;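 note: cells grown in serum-free medium with ITS supplement; nearly all actives have a fitted effect of over 65% in size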
# In short: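 IC50 and maximal-response values come from four-parameter logistic fits of titration data. SW-13 cells in serum-free medium received compounds (up to 46 uM final) for 48 h before CellTiter-Glo luminescence.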
# [5] = Quantitative highthroughput screen to assess conditional lethalithy of NOMO1 cells grown in RPMI1640 with untreated serum (RPMI+s) (AID 1963876); note: nearly all actives have a fitted effect of over 35% in size
# In short: (§1)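 Each medium arm—HPLM with 10% dialyzed FBS, or RPMI1640 with 5 mM glucose and 10% untreated or dialyzed FBS—was screened against an 11-point, 3-fold compound titration for 48 h at 37 °C, with CellTiter-Glo luminescence as endpoint.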
# [6] = Quantitative highthroughput screen to assess conditional lethalithy of NOMO1 cells grown in RPMI1640 with dialyzed fetal bovine serum (RPMI+ds) (AID 1963877); note: series mostly up to about 46 µM; nearly all actives have a fitted effect of over 30% in size
# In short: as §1
# [7] = Quantitative highthroughput screen to assess conditional lethalithy of SEM cells grown in Human Plasma-Like Medium with dialyzed fetal bovine serum (HPLM+ds) (AID 1963882); note: nearly all actives have a fitted effect of over 35% in size; note: potency is the fitted concentration of half-maximal effect; for Viability: series mostly up to about 46 µM
# In short: as §1
# [8] = Cellular viability qHTS for adrenocortical cancer (ACC) cell line NCI-H295R (AID 1963990); note: nearly all actives have a fitted effect of over 60% in size
# In short: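 Adrenocortical carcinoma cells, suspended at 300 000 cells/mL in serum-free DMEM plus ITS, rested overnight before pin transfer of compound. After two days' incubation, ATP-dependent luminescence was recorded and curve-fitted.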
# [9] = Quantitative highthroughput screen to assess conditional lethalithy of NOMO1 cells grown in Human Plasma-Like Medium with dialyzed fetal bovine serum (HPLM+ds) (AID 1963878); note: nearly all actives have a fitted effect of over 35% in size
# In short: as §1
# [10] = Quantitative highthroughput screen to assess conditional lethalithy of P12 Ichikawa cells grown in RPMI1640 with dialyzed fetal bovine serum (RPMI+ds) (AID 1963880); details: Potency: P12-Ichikawa viability; note: nearly all actives have a fitted effect of over 35% in size
# In short: as §1
# [11] = Quantitative highthroughput screen to assess conditional lethalithy of P12 Ichikawa cells grown in RPMI1640 with untreated serum (RPMI+s) (AID 1963881); details: Potency: viability
# In short: as §1
# [12] = Quantitative highthroughput screen to assess conditional lethalithy of P12 Ichikawa cells grown in Human Plasma-Like Medium with dialyzed fetal bovine serum (HPLM+ds) (AID 1963879); details: Potency: viability
# In short: as §1
# [13] = Quantitative highthroughput screen to assess conditional lethalithy of SEM cells grown in RPMI1640 with unreated serum (RPMI+s) (AID 1963883); note: nearly all actives have a fitted effect of over 35% in size
# In short: as §1
# Cytochrome P450 3A7 (Homo sapiens), sequence (P24462 whole entry, looked up): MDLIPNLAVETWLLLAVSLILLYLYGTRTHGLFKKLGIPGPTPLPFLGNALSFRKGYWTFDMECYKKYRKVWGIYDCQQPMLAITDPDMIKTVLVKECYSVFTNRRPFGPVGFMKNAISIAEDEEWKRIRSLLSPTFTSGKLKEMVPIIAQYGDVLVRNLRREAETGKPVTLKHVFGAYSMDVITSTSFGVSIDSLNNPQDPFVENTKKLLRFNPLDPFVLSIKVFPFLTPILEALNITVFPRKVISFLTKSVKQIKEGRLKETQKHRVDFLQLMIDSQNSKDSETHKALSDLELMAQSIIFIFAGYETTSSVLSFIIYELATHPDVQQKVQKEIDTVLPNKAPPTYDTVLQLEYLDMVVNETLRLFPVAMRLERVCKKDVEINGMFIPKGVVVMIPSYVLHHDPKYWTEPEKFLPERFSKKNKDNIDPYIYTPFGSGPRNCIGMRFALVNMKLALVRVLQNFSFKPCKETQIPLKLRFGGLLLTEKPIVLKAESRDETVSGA
smiles,measurement,setting,value
COc1ccc(OC)c(C(O)C(C)N)c1 (stereo not given),Potency,[1],inactive
CCCCCCn1c(=O)c(C(=O)Nc2ccc(C(=O)OCCC)cc2)c(O)c2ccccc21,Potency,[1],inactive
same,viability (% of control),[2],62.6% [at 9.25 µM] (inactive)
same,"viability, % of control",[3],83.2% [at 9.25 µM] (inactive)
CCN(C(C)=O)c1cccc(-c2ccnc3c(C#N)cnn23)c1,Potency,[1],inactive
same,Potency,[2],inactive
same,Potency,[3],inactive
same,activity (max response),[4],-7.67% (inactive)
Cn1c(CCCC(=O)O)nc2cc(N(CCCl)CCCl)ccc21,Potency,[1],inactive
same,Potency,[2],inactive and 11.8 µM (active)
same,Potency,[3],inactive and 11.8 µM (active)
same,Potency,[5],inactive
same,Potency,[6],inactive
same,Potency,[7],inactive
same,activity (max response),[4],2.81% (inactive) and -9.72% (inactive)
same,Potency,[8],inactive
N#Cc1ccc([C@H]2CCCC[C@H]2O)cc1C(F)(F)F,Potency,[1],inactive
O=C(Oc1ccc([N+](=O)[O-])cc1)N1CCN(Cc2cccc(Oc3ccccc3)c2)CC1,Potency,[1],inactive
same,Potency,[2],16.4 µM (active)
same,Potency,[3],13.2 µM (active)
same,Potency,[5],inactive
same,Potency,[9],inactive
same,Potency,[10],inactive
same,Potency,[11],inactive
same,Potency,[7],inactive
CCCCNCC(O)c1ccc(O)cc1 (stereo not given),Potency,[1],inactive
CC(=O)NCCCOc1ccc(C(=O)N2CCC(N3C(=O)CCc4ccccc43)CC2)cc1,Potency,[1],inactive
C#CC(C)(O)CC (stereo not given),Potency,[1],inactive
COc1ccsc1CNCC[C@@]1(c2ccccn2)CCOC2(CCCC2)C1,Potency,[1],inactive
same,Potency,[2],inactive
same,Potency,[3],inactive
O=C(O)C(Cl)Cl,Potency,[1],inactive
same,Potency,[2],inactive
same,Potency,[3],inactive
same,activity (max response),[4],11.1% (inactive)
C=CCC1(CC(C)C)C(=O)NC(=O)NC1=O,Potency,[1],inactive
Cc1sc2c(c1C)C(c1ccc(Cl)cc1)=NC(CC(=O)Nc1ccc(O)cc1)c1nnc(C)n1-2 (stereo not given),Potency,[1],inactive
same,Potency,[2],0.148 µM (active)
same,Potency,[3],0.105 µM (active)
NCC(O)c1cccc(O)c1 (stereo not given),Potency,[1],inactive
CCNCC(O)c1cccc(O)c1 (stereo not given),Potency,[1],inactive
c1ccc([C@@H]2C[C@H]2NC2CCNCC2)cc1,Potency,[1],inactive
same,Potency,[2],inactive
NC(=O)CN1CCCC1=O,Potency,[1],inactive
same,Potency,[2],inactive
Cc1cn(C[C@H](N)C(=O)O)c(=O)n(Cc2cc(-c3ccccc3)sc2C(=O)O)c1=O,Potency,[1],inactive
same,Potency,[2],inactive
same,Potency,[3],inactive
O=C(CC1NCCC[C@H]1O)Cn1cnc2cc(Br)c(Cl)cc2c1=O (stereo not given in full),Potency,[1],inactive
C=CCN1CCC23c4c5ccc(O)c4O[C@H]2C(=O)CC[C@@]3(O)C1C5 (stereo not given in full),Potency,[1],inactive
Cc1ccccc1CN1CCC(N2CCC(n3c(=O)[nH]c4ccccc43)CC2)CC1,Potency,[1],inactive
C[C@H]1C(=O)O[C@@H]2CCN3CC=C(COC(=O)[C@](C)(O)[C@]1(C)O)[C@H]23,Potency,[1],inactive
same,Potency,[2],inactive
same,Potency,[3],inactive
same,activity (max response),[4],-4.54% (inactive)
CN1C2CCC1CC(OC(=O)N1Cc3ccccc3NC1=O)C2 (stereo not given),Potency,[1],inactive
same,Potency,[2],inactive
same,Potency,[3],inactive
CC(N)Cc1c[nH]c2ccccc12 (stereo not given),Potency,[1],inactive
same,Potency,[2],inactive
same,Potency,[3],inactive
CCNC(C)Cc1cccc(C(F)(F)F)c1 (stereo not given),Potency,[1],inactive
CN1C(=O)C(Cc2ccc3ccccc3c2)N=C(c2ccc(O)cc2)c2cc(Cl)ccc21 (stereo not given),Potency,[1],inactive
same,Potency,[2],20.6 µM (active)
same,Potency,[3],13 µM (active)
CC(Cc1ccccc1)N(C)Cc1ccco1 (stereo not given),Potency,[1],inactive
same,Potency,[2],inactive
same,Potency,[3],inactive
same,activity (max response),[4],-0.53% (inactive)
C=C1CC[C@@]2(O)[C@H]3Cc4ccc(O)c5c4[C@@]2(CCN3CC2CC2)[C@H]1O5,Potency,[1],inactive
same,Potency,[2],inactive
same,Potency,[3],inactive
NCCS[As](SCCN)c1ccc(Nc2nc(N)nc(N)n2)cc1,Potency,[1],inactive
O=C(N1CCCCC1Cc1ccccc1)n1cc(-c2ccc(-c3ccccc3)cc2)nn1 (stereo not given),Potency,[1],inactive
CCCCNC(C)(C)[P+](=O)O,Potency,[1],inactive
O=P1(N(CCCl)CCCl)NCCCO1 (stereo not given),Potency,[1],inactive
same,Potency,[2],inactive
same,Potency,[3],inactive
same,Potency,[7],9.35 µM (active)
same,Potency,[8],inactive
CN1CCN(C(=O)O[C@H]2c3nccnc3C(=O)N2c2ccc(Cl)cn2)CC1,Potency,[1],inactive
same,Potency,[2],inactive
same,Potency,[3],inactive
same,Potency,[10],inactive
same,activity (max response),[4],9.33% (inactive)
same,Potency,[8],inactive
CCN(CC)N(O)N=O,Potency,[1],inactive
CC(C)N(CCNC(=O)CN1CCCC1=O)C(C)C,Potency,[1],inactive
same,Potency,[2],inactive
same,Potency,[3],inactive
same,Potency,[5],inactive
same,Potency,[12],inactive
same,Potency,[10],inactive
same,Potency,[11],inactive
same,Potency,[7],inactive
same,Potency,[13],inactive
CCN1CCN(C(c2ccc(Cl)cc2)c2ccc(Cl)cc2)CC1,Potency,[1],inactive
CCOC(=O)c1ccccc1C(=O)OCC,Potency,[1],inactive
C[C@]12CC[C@H]3[C@@H](CC=C4C[C@@H](O)CC[C@@]43C)[C@@H]1CC[C@@H]2O,Potency,[1],inactive
CN(C)CCc1ccc(O)cc1,Potency,[5],inactive
same,Potency,[6],inactive
same,Potency,[12],inactive
same,Potency,[10],inactive
same,Potency,[7],inactive
same,Potency,[13],inactive

# From PubChem BioAssay (NCATS)
